We go through seven compounds from PubChem BioAssay (Tox21).

Results filed as inconclusive are left out. Activity calls are given as the source filed them. Unless noted, calls follow the shape of the dose curve; as a rule, active = well fitted curve in the direction sought with a large enough effect in the repeat runs; inconclusive = weak or mixed curves; inactive = no such curve, though single readings can be large; an effect the other way counts as inactive or inconclusive.

Test [1] has as its target Androgen receptor (Homo sapiens) (UniProt P10275). Description: qHTS assay to identify small molecule antagonists of the androgen receptor (AR) signaling pathway using the MDA cell line in the presence of 0.5 nM R1881 (AID 1259243). Also: nearly all actives have a fitted effect of over 50% in size. Also: potency is read from the fitted curve at half-maximal effect. In outline:
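With R1881 held at 0.5 nM (final), compound effects on MMTV-luciferase expression in MDA-kb2 cells were scored by luminescence after a 16 hr, 37C incubation.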
On the technique in general: qHTS replaces the single test concentration by a dilution series.

Test [2] in a line: qHTS assay to identify small molecule HDAC inhibitors (AID 1259364).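 Also: wild-type HCT-116 cells with endogenous class I/II HDAC activity; top concentration of the series differs between compounds; nearly all actives have a fitted effect of over 45% in size.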 In outline: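 Screening used wild-type human colon HCT-116 cells incubated overnight, dosed with compounds for 2 hours, and assayed with a homogeneous luminogenic HDAC I/II reagent for 30 minutes at room temperature.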
The nature of test [3]: qHTS assay to identify small molecule HDAC inhibitors - cell viability counter screen (AID 1259365). Also: nearly all actives have a fitted effect of over 50% in size. Also: potency is read from the fitted curve at half-maximal effect. In short, it runs like this: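 Measured quantity is CellTiter-Glo luminescence from wild-type HCT-116 cells after compound incubation of 2hr at 37C, 5% CO2; reagent developed 30min at room temperature.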
Test [4] in a line: qHTS assay to identify small molecule agonists of the sonic hedgehog signaling (Shh) pathway - cell viability counter screen (AID 1259366). Also: nearly all actives have a fitted effect of over 50% in size. Also: potency is read from the fitted curve at half-maximal effect. In outline: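 In quantitative high-throughput format, 3T3 Gli1-Luc cells were exposed to compounds for 24hr and multiplexed for viability using CellTiter-Fluor, incubated 1hr at 37C before the fluorescence read.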
Test [5] can be described thus: qHTS assay to identify small molecule antagonists of the sonic hedgehog signaling (Shh) pathway - cell viability counter screen (AID 1259367). Also: nearly all actives have a fitted effect of over 55% in size. Also: potency is read from the fitted curve at half-maximal effect. In outline:
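Cytotoxicity was assessed in parallel with Shh reporter activity by measuring live-cell protease fluorescence (CellTiter-Fluor) in NIH/3T3 cells stably carrying Gli1-Luc, treated with compound under conditioned medium stimulation for 23 hr plus 1 hr reagent incubation.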

A short description of test [6]: qHTS assay to identify small molecule agonists of the sonic hedgehog signaling (Shh) pathway (AID 1259368; calls by dose curve;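 also: NIH/3T3-derived 3T3Gli1-Luc cells carrying a stable Gli1-driven firefly luciferase reporter; series mostly up to about 92 µM; nearly all actives have a fitted effect of over 15% in size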). In short, it runs like this: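 Hedgehog pathway agonism scored by increased firefly luciferase luminescence in 3T3Gli1-Luc cells treated 24 hr at 37 C; detection used a 30 min room-temperature reagent incubation.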
The nature of test [7]: qHTS assay to identify small molecule antagonists of the sonic hedgehog signaling (Shh) pathway (AID 1259369; calls by dose curve; also: nearly all actives have a fitted effect of over 45% in size; also: potency is read from the fitted curve at half-maximal effect). In short, it runs like this:
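NIH/3T3 stable Gli1-Luc clone, 2,000 cells/well, 4hr settle; cpd + conditioned medium 24hr; Luc reagent 30min RT; luminescence.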

Test [8] deals with Estrogen receptor beta (Homo sapiens) (UniProt Q92731). The test is described as follows: qHTS assay to identify small molecule agonists of the estrogen receptor beta (ER-beta) signaling pathway (AID 1259377; active = well fitted activation curve with a large enough effect in the signal ratio in the repeat runs, not every such curve was filed as active; the % refers to the signal ratio). In short, it runs like this:
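Reporter cells (HEK293T, ER-beta-UAS-bla) receive compounds or DMSO after a 6 hr pre-incubation. They then incubate 16 hr at 37C/5% CO2, and fluorescence from LiveBLAzer B/G substrate is measured after 2 hours at room temperature.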

For test [9] the target is unchanged. The test is described as follows: qHTS assay to identify small molecule antagonists of the estrogen receptor beta (ER-beta) signaling pathway (AID 1259378; active = well fitted inhibition curve with a large enough effect in the signal ratio in the repeat runs, not every such curve was filed as active; the % refers to the signal ratio; also: potency is read from the fitted curve at half-maximal effect). In outline:
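ER-beta-UAS-bla HEK293T (GripTite) cells in 2% charcoal-stripped FBS medium were preincubated 6 hr at 37C, dosed with compound, then stimulated with 1 nM E2 (final) for 16 hr; beta-lactamase reporter read by B/G FRET fluorescence after 2 hr substrate loading.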

Test [10] in a line: qHTS assay to identify small molecule agonists of the androgen receptor (AR) signaling pathway in the presence of an antagonist - cell viability counter screen (AID 1259379). Also: nearly all actives have a fitted effect of over 25% in size. Also: potency is read from the fitted curve at half-maximal effect. In short, it runs like this: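 MDA-kb2 viability measured by CellTiter-Fluor fluorescence in the same wells as the luciferase signal; nilutamide 3.0uM final; 15-point compound titration; 16 hr at 37C.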

The nature of test [11]: qHTS assay to identify small molecule agonists of the estrogen receptor beta (ER-beta) signaling pathway - cell viability counter screen (AID 1259380). Also: nearly all actives have a fitted effect of over 30% in size. Also: potency is read from the fitted curve at half-maximal effect. In short, it runs like this:
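Measured: luminescence from CellTiter-Glo after 30 min at room temperature, added to wells already read for the LiveBLAzer FRET reporter (2 hr substrate); ER-beta-UAS-bla HEK293T cells had 16 hr compound treatment at 37C, 5% CO2.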

In test [12] the target is Androgen receptor (Homo sapiens) (UniProt P10275). The test is described as follows: qHTS assay to identify small molecule agonists of the androgen receptor (AR) signaling pathway in the presence of an antagonist (AID 1259381; calls by dose curve; also: nearly all actives have a fitted effect of over 15% in size). In outline:
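Luminescent ONE-Glo read, 30min at room temperature, follows 16hr compound exposure (15 concentrations) of MDA-kb2 cells at 37C, 0% CO2, with nilutamide added at 3.0uM final.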

Test [13] in a line: qHTS assay to identify small molecule antagonists of the estrogen receptor beta (ER-beta) signaling pathway - cell viability counter screen (AID 1259382). Also: nearly all actives have a fitted effect of over 55% in size. Also: potency is read from the fitted curve at half-maximal effect. In outline:
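Readout: luminescence, CellTiter-Glo, same wells as bla assay. System: ER-beta-UAS-bla GripTite HEK293T, 2% charcoal-stripped FBS. Exposure: compounds plus 1nM 17-beta-estradiol, 16 hr, 37C.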

Test [14] has as its target Estrogen receptor (Homo sapiens) (UniProt P03372). Description: qHTS assay to identify small molecule agonists of the estrogen receptor alpha (ER-alpha) signaling pathway in the presence of an antagonist (AID 1259383; calls by dose curve; also: top concentration of the series differs between compounds; nearly all actives have a fitted effect of over 15% in size). In outline: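 Quantitative HTS confirmation: compounds titrated at 15 concentrations onto estrogen-deprived VM7Luc4E2 cells carrying a four-ERE luciferase construct, with ICI-182,780 present at 10.0nM final. Signal is luminescence after 22hr exposure.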

Test [15] is described as follows: qHTS assay to identify small molecule agonists or antagonists of the thyroid stimulating hormone receptor (TSHR) signaling pathway - wild type cell line counter screen (AID 1259384; calls by dose curve). In outline: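 Wild-type HEK293 cells were plated 18 h at 37 C/5% CO2, pin-dosed with compound plus Ro20-1724 medium, held 30 min at room temperature, then given cAMP-d2 and anti-cAMP-cryptate; fluorescence was read after 1 h. Fifteen concentrations, triplicate.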

Test [16] addresses Thyrotropin receptor (Homo sapiens) (UniProt P16473). The test is described as follows: qHTS assay to identify small molecule antagonists of the thyroid stimulating hormone receptor (TSHR) signaling pathway (AID 1259385; calls by dose curve; also: nearly all actives have a fitted effect of over 20% in size; also: potency is read from the fitted curve at half-maximal effect). In outline: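 TSHR-HEK293 cells were plated and held 18 h at 37C/5% CO2, then given compound plus Ro20-1724 and stimulated with TSH at 1.5 ng/mL final. After 30 min at room temperature, cAMP was detected with cAMP-d2/anti-cAMP-cryptate (1 h) by fluorescence.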

Test [17] in a line: qHTS assay to identify small molecule agonists of the estrogen receptor alpha (ER-alpha) signaling pathway in the presence of an antagonist - cell viability counter screen (AID 1259386).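 Also: cells exposed to compounds for 22 h at 37 °C before the viability read; nearly all actives have a fitted effect of over 30% in size.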 Also: potency is read from the fitted curve at half-maximal effect. In outline: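 The test measures whether compounds kill ER-alpha reporter cells (VM7Luc4E2) under antagonist co-treatment (ICI-182,780, 10.0nM). Fluorescence from CellTiter-Fluor is read after a 22hr exposure.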

Test [18] concerns the target Progesterone receptor (Homo sapiens) (UniProt P06401). The test is described as follows: qHTS assay to identify small molecule agonists of the progesterone receptor (PR) signaling pathway (AID 1346784; calls by dose curve; also: nearly all actives have a fitted effect of over 30% in size). In short, it runs like this:
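Reporter assay, GripTite PR-UAS-bla HEK 293T cells: 16 hr exposure to DMSO-dissolved compounds at 37C, 5% CO2, in steroid-depleted (2% charcoal-stripped FBS) medium; beta-lactamase measured by FRET fluorescence.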

The target of test [19] is Estrogen receptor (Homo sapiens) (UniProt P03372). The test is described as follows: qHTS assay to identify small molecule antagonists of the estrogen receptor alpha (ER-alpha) signaling pathway using the BG1 cell line in the presence of 0.1 nM 17-beta-estradiol (AID 1259244). Also: nearly all actives have a fitted effect of over 50% in size. Also: potency is read from the fitted curve at half-maximal effect. In outline: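 Compounds were tested against 0.1 nM (final) 17beta-estradiol in VM7Luc4E2 cells, which express full-length ER-alpha and an ERE-luciferase reporter; luminescence was recorded following 22 h exposure.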
Chain of Estrogen receptor (Homo sapiens) (P03372 whole entry, looked up): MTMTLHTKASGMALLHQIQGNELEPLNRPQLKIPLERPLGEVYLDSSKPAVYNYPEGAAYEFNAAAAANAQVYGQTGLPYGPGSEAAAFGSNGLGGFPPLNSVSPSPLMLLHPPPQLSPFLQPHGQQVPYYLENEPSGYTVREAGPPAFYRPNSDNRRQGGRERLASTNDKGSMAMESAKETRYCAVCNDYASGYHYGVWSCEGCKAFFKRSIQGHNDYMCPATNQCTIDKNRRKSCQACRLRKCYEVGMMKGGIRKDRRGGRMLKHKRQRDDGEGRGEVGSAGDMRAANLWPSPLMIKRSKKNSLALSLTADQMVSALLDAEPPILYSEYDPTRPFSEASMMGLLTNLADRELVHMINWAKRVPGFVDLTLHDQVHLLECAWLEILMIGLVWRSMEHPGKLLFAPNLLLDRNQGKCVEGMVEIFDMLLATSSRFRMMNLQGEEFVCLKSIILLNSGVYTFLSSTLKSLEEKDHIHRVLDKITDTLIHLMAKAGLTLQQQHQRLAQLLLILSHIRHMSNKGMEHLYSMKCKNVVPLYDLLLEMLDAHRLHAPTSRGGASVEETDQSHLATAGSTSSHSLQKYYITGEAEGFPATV

Chain of Estrogen receptor beta (Homo sapiens) (Q92731 whole entry, looked up): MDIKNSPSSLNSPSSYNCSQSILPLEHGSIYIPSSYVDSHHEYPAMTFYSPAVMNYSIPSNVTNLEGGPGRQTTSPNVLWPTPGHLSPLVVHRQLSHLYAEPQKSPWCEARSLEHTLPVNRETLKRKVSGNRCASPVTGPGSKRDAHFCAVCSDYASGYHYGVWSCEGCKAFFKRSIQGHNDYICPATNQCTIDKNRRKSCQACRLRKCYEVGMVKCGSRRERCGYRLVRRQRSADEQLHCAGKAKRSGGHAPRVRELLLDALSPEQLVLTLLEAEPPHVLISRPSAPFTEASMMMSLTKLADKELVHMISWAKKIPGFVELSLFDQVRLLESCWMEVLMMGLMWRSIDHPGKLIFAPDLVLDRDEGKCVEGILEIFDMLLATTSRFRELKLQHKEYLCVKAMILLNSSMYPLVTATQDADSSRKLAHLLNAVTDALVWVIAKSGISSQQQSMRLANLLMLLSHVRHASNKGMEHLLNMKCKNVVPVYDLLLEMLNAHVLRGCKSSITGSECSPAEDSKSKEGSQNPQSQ
Chain of Thyrotropin receptor (Homo sapiens) (P16473 whole entry, looked up): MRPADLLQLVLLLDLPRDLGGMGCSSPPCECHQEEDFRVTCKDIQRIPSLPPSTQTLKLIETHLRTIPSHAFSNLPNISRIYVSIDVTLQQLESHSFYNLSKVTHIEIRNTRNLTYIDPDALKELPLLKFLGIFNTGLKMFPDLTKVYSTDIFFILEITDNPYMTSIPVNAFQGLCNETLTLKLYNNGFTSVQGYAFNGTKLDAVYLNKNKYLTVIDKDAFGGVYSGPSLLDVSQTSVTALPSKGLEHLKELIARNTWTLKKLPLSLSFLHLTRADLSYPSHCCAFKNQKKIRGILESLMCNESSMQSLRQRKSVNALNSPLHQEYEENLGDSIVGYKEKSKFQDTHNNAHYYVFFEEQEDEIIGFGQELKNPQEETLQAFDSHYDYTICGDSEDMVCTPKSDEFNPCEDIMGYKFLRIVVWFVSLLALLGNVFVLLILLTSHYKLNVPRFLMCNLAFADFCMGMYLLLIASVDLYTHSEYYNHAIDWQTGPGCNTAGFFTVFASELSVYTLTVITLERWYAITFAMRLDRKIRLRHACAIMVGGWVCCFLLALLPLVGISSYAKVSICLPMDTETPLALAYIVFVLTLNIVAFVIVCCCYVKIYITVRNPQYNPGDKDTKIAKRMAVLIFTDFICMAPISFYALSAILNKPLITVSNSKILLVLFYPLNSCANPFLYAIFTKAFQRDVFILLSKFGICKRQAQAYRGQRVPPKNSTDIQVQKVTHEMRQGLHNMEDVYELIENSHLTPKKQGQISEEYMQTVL
Chain of Androgen receptor (Homo sapiens) (P10275 whole entry, looked up): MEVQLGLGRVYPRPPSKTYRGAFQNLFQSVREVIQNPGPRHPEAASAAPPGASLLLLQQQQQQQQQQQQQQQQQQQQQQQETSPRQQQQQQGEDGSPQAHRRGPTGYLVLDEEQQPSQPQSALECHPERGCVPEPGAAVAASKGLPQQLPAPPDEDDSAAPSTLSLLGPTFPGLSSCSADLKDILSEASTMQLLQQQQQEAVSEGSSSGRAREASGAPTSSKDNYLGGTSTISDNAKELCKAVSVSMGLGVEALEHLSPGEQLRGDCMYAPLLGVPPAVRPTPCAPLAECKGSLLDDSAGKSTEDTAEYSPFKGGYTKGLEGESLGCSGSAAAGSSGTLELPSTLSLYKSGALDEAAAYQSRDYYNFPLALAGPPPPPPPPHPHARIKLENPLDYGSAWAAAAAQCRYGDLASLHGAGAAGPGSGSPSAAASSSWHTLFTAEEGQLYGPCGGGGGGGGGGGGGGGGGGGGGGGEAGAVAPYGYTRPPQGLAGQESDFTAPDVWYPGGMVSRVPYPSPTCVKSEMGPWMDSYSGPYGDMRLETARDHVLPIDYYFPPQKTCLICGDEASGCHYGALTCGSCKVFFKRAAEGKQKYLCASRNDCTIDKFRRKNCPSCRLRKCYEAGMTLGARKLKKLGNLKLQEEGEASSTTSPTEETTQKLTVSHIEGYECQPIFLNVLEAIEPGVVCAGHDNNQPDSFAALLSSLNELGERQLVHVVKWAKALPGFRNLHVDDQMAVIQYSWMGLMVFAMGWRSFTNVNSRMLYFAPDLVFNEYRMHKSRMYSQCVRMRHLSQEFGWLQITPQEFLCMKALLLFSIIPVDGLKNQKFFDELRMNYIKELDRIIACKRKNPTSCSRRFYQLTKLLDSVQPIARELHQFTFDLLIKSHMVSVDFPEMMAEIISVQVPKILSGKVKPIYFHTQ
Chain of Progesterone receptor (Homo sapiens) (P06401 whole entry, looked up): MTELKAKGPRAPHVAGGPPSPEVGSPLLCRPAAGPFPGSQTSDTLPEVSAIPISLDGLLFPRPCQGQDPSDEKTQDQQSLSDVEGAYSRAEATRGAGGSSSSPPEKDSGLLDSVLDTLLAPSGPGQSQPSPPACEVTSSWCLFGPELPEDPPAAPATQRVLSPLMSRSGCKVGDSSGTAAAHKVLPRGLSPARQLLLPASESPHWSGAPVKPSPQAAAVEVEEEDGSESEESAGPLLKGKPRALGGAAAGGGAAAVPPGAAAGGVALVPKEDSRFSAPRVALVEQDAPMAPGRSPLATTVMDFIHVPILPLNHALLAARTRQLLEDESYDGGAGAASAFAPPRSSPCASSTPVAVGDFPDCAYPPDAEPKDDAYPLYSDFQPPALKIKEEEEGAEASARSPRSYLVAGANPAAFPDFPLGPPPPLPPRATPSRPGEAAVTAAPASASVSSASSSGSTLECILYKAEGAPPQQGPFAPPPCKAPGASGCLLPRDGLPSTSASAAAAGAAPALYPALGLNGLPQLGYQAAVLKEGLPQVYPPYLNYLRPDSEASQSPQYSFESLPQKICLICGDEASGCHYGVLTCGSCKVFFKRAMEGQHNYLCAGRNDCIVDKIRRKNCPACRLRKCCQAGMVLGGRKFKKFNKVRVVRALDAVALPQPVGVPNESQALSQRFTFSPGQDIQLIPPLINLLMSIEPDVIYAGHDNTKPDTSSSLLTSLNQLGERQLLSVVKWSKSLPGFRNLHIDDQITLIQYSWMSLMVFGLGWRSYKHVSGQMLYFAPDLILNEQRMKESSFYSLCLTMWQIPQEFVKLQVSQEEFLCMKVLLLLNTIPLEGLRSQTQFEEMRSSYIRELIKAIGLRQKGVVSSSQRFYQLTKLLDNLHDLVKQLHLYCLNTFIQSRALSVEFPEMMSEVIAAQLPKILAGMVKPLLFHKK

Regarding `O=C(O)c1ccc(Cl)c(Cl)c1`, the Potency result in test [1], in [2], in test [3], in [4], in test [5] and in [6] was “inactive” in each case. Also, the Potency entry in test [7], in test [8], in [9], in [10], in [11] and in [12] was “inactive” in each case. The Potency entry in test [13], in test [14], in [16], in test [17] and in test [18] was “inactive” throughout. The result in test [15] was inactive.

As for `Cc1cc(O)c(C(C)(C)C)cc1C(C)(C)C`, the Potency in test [1] was 61.1 µM (active); in test [19] it was 54.5 µM (active); in [5], 61.1 µM (active); in [7], 48.6 µM (active); in test [11] it was 54.5 µM (active); in test [13] it was 61.1 µM (active). In addition, the Potency result in [2], in test [6], in [12] and in test [14] was “inactive” throughout. Further, in [15], the outcome was inactive.

For `O=S1(=O)CC(Cl)(Cl)C(Cl)(Cl)C1`, the Potency in test [1] was 5.45 µM (active); in [3], 48.6 µM (active); in test [4], 1.37 µM (active); in test [7], 0.344 µM (active); in test [9] it was 4.86 µM (active); in test [10], 21.7 µM (active). The Potency in test [11] was 9.69 µM (active); in test [13], 9.69 µM (active); in test [16], 48.6 µM (active); in [17], 27.3 µM (active). Further, the Potency result in [2], in test [6], in test [8], in test [12] and in test [14] was “inactive” throughout. For the same compound, in [15], the compound was called inactive.

Regarding `COC(=O)c1cc(Cl)ccc1OC`, the Potency entry in test [1], in test [19], in test [3], in [4], in test [5] and in test [6] was “inactive” throughout. Besides, the Potency result in test [7], in [10], in test [11], in [12], in test [13] and in test [14] was “inactive” throughout. Besides, in [17], the Potency entry was “inactive”. Moreover, in [15], the compound was classed as inactive.

On to `Nc1ccc(N)c2ccccc12`, for which the Potency was 19.3 µM (active) in test [1]; 12.2 µM (active) in test [19]; 61.1 µM (active) in [4]; 61.1 µM (active) in [5]; 12.2 µM (active) in test [7]; 61.1 µM (active) in test [10]. In addition, the Potency is 24.3 µM (active) in test [11], 27.3 µM (active) in test [13] and 30.6 µM (active) in test [17]. For the same compound, the Potency result in test [2], in [6], in test [12] and in test [14] was “inactive” in each case. The outcome in test [15] was inactive.

Consider `Cc1cc(CCN2CCN(c3nsc4ccccc34)CC2)cc2c1NC(=O)CC2(C)C`, for which the Potency in [1] was 8.63 µM (active); in test [19], 13.7 µM (active); in test [4] it was 21.7 µM (active); in test [7], 1.37 µM (active); in test [10], 30.6 µM (active); in test [11] it was 21.7 µM (active). Besides, the Potency was 19.3 µM (active) in test [13] and 48.6 µM (active) in test [17]. Also, the Potency result in test [3], in [12] and in test [14] was “inactive” each time. In test [15], the call was inactive.

With `N#CSc1ccc(N)c([N+](=O)[O-])c1`, the Potency is 30.8 µM (active) in test [1]; 69 µM (active) in test [4]; 30.8 µM (active) in test [5]; 12.3 µM (active) in [7]; 19.4 µM (active) in test [9]; 61.5 µM (active) in [16]. Besides, the Potency in [17] is 48.9 µM (active). The Potency entry in test [2], in [3], in [6], in test [12] and in test [18] was “inactive” throughout. Moreover, the outcome in test [15] was inactive.
